Where a name gives a salt, the structure may show the parent alone.
Columns and labels:
Assay in all cases: lowest phenotypically active concentration; higher = less potent
Details in all cases: treatment time: 24 h
A549-TP53BP1-CLTA = system: A549-TP53BP1-CLTA
In short: (§1)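 The reporter lines, fifteen in total and built by gene editing in A549, HepG2 and WPMY1 cells, used BFP for segmentation alongside GFP and RFP/FusionRed markers. Each was treated at 0.3, 1, 3 or 9 µM for 24 h in four wells and then imaged live, with live-cell features normalised to solvent control wells. Deviation meant ≥3 of 4 wells beyond the 95th percentile of control Euclidean distances; reproducibility meant a median replicate Pearson correlation above the 95th percentile of non-replicates. Only conditions meeting both were scored as phenotypically active.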

HepG2-CANX-COX4 = system: HepG2-CANX-COX4
In short: as §1

HepG2-GM130-SQSTM1 = system: HepG2-GM130-SQSTM1
In short: as §1

HepG2-TP53BP1-CLTA = system: HepG2-TP53BP1-CLTA
In short: as §1

HepG2-TUBA1B-RELA = system: HepG2-TUBA1B-RELA
In short: as §1

WPMY1-ACTB-RAB5A = system: WPMY1-ACTB-RAB5A
In short: as §1

WPMY1-CANX-COX4 = system: WPMY1-CANX-COX4
In short: as §1

WPMY1-GM130-SQSTM1 = system: WPMY1-GM130-SQSTM1
In short: as §1

WPMY1-TP53BP1-CLTA = system: WPMY1-TP53BP1-CLTA
In short: as §1

WPMY1-TUBA1B-RELA = system: WPMY1-TUBA1B-RELA
In short: as §1

Structure (SMILES)	lowest phenotypically active concentration (A549-TP53BP1-CLTA)	lowest phenotypically active concentration (HepG2-CANX-COX4)	lowest phenotypically active concentration (HepG2-GM130-SQSTM1)	lowest phenotypically active concentration (HepG2-TP53BP1-CLTA)	lowest phenotypically active concentration (HepG2-TUBA1B-RELA)	lowest phenotypically active concentration (WPMY1-ACTB-RAB5A)	lowest phenotypically active concentration (WPMY1-CANX-COX4)	lowest phenotypically active concentration (WPMY1-GM130-SQSTM1)	lowest phenotypically active concentration (WPMY1-TP53BP1-CLTA)	lowest phenotypically active concentration (WPMY1-TUBA1B-RELA)
CN(C)CC(=O)N1CCC[C@@H](n2nc(-c3ccc(Oc4ccccc4)cc3)c3c(N)ncnc32)C1	9 µM	3 µM	3 µM	1 µM	1 µM	3 µM	9 µM	3 µM	3 µM	3 µM
COc1ccc(C[C@H](N)C(=O)N[C@H]2[C@@H](O)[C@H](n3cnc4c(N(C)C)ncnc43)O[C@@H]2CO)cc1 [Puromycin dihydrochloride]	1 µM	≤ 0.3 µM	≤ 0.3 µM	≤ 0.3 µM	≤ 0.3 µM	≤ 0.3 µM	1 µM	≤ 0.3 µM	1 µM	1 µM
O=C(Nc1c[nH]nc1-c1nc2cc(CN3CCOCC3)ccc2[nH]1)NC1CC1	≤ 0.3 µM	≤ 0.3 µM	≤ 0.3 µM	≤ 0.3 µM	≤ 0.3 µM	≤ 0.3 µM	≤ 0.3 µM	≤ 0.3 µM	≤ 0.3 µM	≤ 0.3 µM
CO[C@@H]1[C@H](N(C)C(=O)c2ccccc2)C[C@H]2O[C@]1(C)n1c3ccccc3c3c4c(c5c6ccccc6n2c5c31)C(=O)NC4	≤ 0.3 µM	≤ 0.3 µM	≤ 0.3 µM	≤ 0.3 µM	≤ 0.3 µM	≤ 0.3 µM	≤ 0.3 µM	1 µM	≤ 0.3 µM	≤ 0.3 µM
Cc1cc(Nc2nc(N[C@@H](C)c3ncc(F)cn3)ncc2Cl)n[nH]1	3 µM	3 µM	3 µM	≤ 0.3 µM	1 µM	3 µM	9 µM	9 µM	3 µM	3 µM
O=C(Cc1ccc(-c2ccc(OCCN3CCOCC3)cc2)cn1)NCc1ccccc1	≤ 0.3 µM	≤ 0.3 µM	≤ 0.3 µM	≤ 0.3 µM	≤ 0.3 µM	≤ 0.3 µM	≤ 0.3 µM	≤ 0.3 µM	≤ 0.3 µM	≤ 0.3 µM
COc1ccc(N2C(=O)CSC2c2cccc(Br)c2)c(OC)c1 (stereo not given)	3 µM	3 µM	9 µM	9 µM	9 µM	3 µM	3 µM	3 µM	3 µM	3 µM
CC(C)n1c(/C=C/[C@@H](O)C[C@@H](O)CC(=O)O)c(-c2ccc(F)cc2)c2ccccc21.CC(C)n1c(/C=C/[C@H](O)C[C@H](O)CC(=O)O)c(-c2ccc(F)cc2)c2ccccc21 [Fluvastatin sodium]	9 µM	1 µM	1 µM	1 µM	1 µM	≤ 0.3 µM	1 µM	≤ 0.3 µM	1 µM	1 µM
CNC(=O)c1ccccc1Sc1ccc2c(/C=C/c3ccccn3)n[nH]c2c1 [Axitinib]	3 µM	3 µM	3 µM	3 µM	3 µM	9 µM	9 µM	3 µM	3 µM	3 µM
COc1cc([C@@H]2c3cc4c(cc3[C@@H](O[C@@H]3O[C@@H]5CO[C@@H](c6cccs6)O[C@H]5[C@H](O)[C@H]3O)[C@H]3COC(=O)[C@H]23)OCO4)cc(OC)c1O [teniposide]	≤ 0.3 µM	≤ 0.3 µM	≤ 0.3 µM	≤ 0.3 µM	≤ 0.3 µM	≤ 0.3 µM	≤ 0.3 µM	≤ 0.3 µM	≤ 0.3 µM	≤ 0.3 µM
COc1cccc(-c2cc(F)ccc2[C@H]2Cc3nc(N)nc(C)c3C(=O)N2)n1	≤ 0.3 µM	≤ 0.3 µM	≤ 0.3 µM	≤ 0.3 µM	≤ 0.3 µM	≤ 0.3 µM	≤ 0.3 µM	≤ 0.3 µM	≤ 0.3 µM	≤ 0.3 µM
CN(C)CCCNc1c2c(=O)n(C)c(=O)nc-2n(C)c2ccccc12	9 µM	9 µM	9 µM	9 µM	9 µM	9 µM	9 µM	9 µM	9 µM	3 µM
CCOC(=O)CCNc1cc(N2CCc3ccccc3CC2)nc(-c2ccccn2)n1	3 µM	3 µM	3 µM	3 µM	3 µM	9 µM	9 µM	3 µM	3 µM	9 µM
O=C1Nc2ccc(F)cc2C1=C1Nc2ccccc2C1=NO [5'-Fluoroindirubinoxime]	1 µM	≤ 0.3 µM	1 µM	1 µM	1 µM	1 µM	≤ 0.3 µM	1 µM	≤ 0.3 µM	1 µM
COc1ccc(-c2ccc3ncc4c(c3c2)n(-c2ccc(N3CCNCC3)c(C(F)(F)F)c2)c(=O)n4C)cn1	≤ 0.3 µM	≤ 0.3 µM	≤ 0.3 µM	≤ 0.3 µM	≤ 0.3 µM	≤ 0.3 µM	≤ 0.3 µM	≤ 0.3 µM	≤ 0.3 µM	≤ 0.3 µM
Cc1c(NC(=O)OC[C@@H]2COCCN2)cn2ncnc(Nc3ccc4c(cnn4Cc4cccc(F)c4)c3)c12	≤ 0.3 µM	9 µM	1 µM	3 µM	1 µM	3 µM	3 µM	9 µM	9 µM	3 µM
Oc1ccc(-c2nc(-c3ccc(F)cc3)c(-c3ccncc3)[nH]2)cc1	1 µM	1 µM	≤ 0.3 µM	1 µM	3 µM	9 µM	9 µM	3 µM	9 µM	3 µM
Cc1ccc(-n2nc(C(C)(C)C)cc2NC(=O)Nc2ccc(OCCN3CCOCC3)c3ccccc23)cc1	9 µM	3 µM	3 µM	3 µM	≤ 0.3 µM	3 µM	1 µM	1 µM	9 µM	1 µM
